In PubChem BioAssay AID1159580 (chemical genetic matrix, 2015):
Values joined by “and” are separate entries in the source; they are usually repeats but may differ in a detail not shown here. Equal values may be shown once. Among all 5,500 compounds or so, about 2,000 (36%) were called active. Inconclusive results (about 18%) are left out. Rule as the data show it: active = normalized growth mostly below about 0.91 (no sharp cut-off); inconclusive = no clear call, values can overlap the other calls; inactive = mostly above about 0.92. This is one part of the list.

Experiment: chemical genetic growth profiling, strain panel (AID 1159580);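 also: tested at 20 µM; growth read once vehicle control cultures reached saturation at 30 °C; 1 = growth at the plate median or of vehicle wells; lower values mean less growth of the strain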
Details: S. cerevisiae deletion strains, growth OD

Measured: normalized growth

CN1CCN(C(c2ccccc2)c2ccccc2)CC1
inactive: locus YAL013W, strain DEP1, stronger effect = lower value 0.996 | locus YAL021C, strain ccr4, stronger effect = lower value 0.973 | locus YAL026C, strain drs2, stronger effect = lower value 0.988 | locus YAL030W, strain snc1, stronger effect = lower value 0.996 | locus YBL061C, strain skt5, stronger effect = lower value 0.993 | locus YBR009C, strain hhf1, stronger effect = lower value 1.01 | locus YBR021W, strain FUR4, stronger effect = lower value 0.998 | locus YBR023C, strain chs3, stronger effect = lower value 0.985 | locus YBR171W, strain sec66, stronger effect = lower value 0.975 | locus YBR229C, strain ROT2, stronger effect = lower value 1.01 | locus YBR231C, strain swc5, stronger effect = lower value 0.966 | locus YBR279W, strain paf1, stronger effect = lower value 0.995 | locus YCL011C, strain gbp2, stronger effect = lower value 0.998 | locus YCL016C, strain dcc1, stronger effect = lower value 0.973 | locus YCL029C, strain bik1, stronger effect = lower value 0.973 | locus YCL069W, strain vba3, stronger effect = lower value 0.995 | locus YCR088W, strain abp1, stronger effect = lower value 0.983 | locus YDL005C, strain med2, stronger effect = lower value 0.969 | locus YDL035C, strain GPR1, stronger effect = lower value 0.984 | locus YDL040C, strain nat1, stronger effect = lower value 0.98 | locus YDL074C, strain BRE1, stronger effect = lower value 0.993 | locus YDL101C, strain DUN1, stronger effect = lower value 1 | locus YDL134C, strain PPH21, stronger effect = lower value 1.01 | locus YDL185W, strain tfp1, stronger effect = lower value 0.942 | locus YDL192W, strain arf1, stronger effect = lower value 0.971 | locus YDR001C, strain nth1, stronger effect = lower value 1.02 | locus YDR069C, strain doa4, stronger effect = lower value 0.964 | locus YDR101C, strain arx1, stronger effect = lower value 0.988 | locus YDR137W, strain rgp1, stronger effect = lower value 0.994 | locus YDR150W, strain NUM1, stronger effect = lower value 0.989 | locus YDR159W, strain sac3, stronger effect = lower value 0.991 | locus YDR162C, strain NBP2, stronger effect = lower value 1.01 | locus YDR195W, strain ref2 0.958 | locus YDR297W, strain sur2, stronger effect = lower value 0.996 | locus YDR318W, strain mcm21, stronger effect = lower value 0.969 | locus YDR334W, strain swr1, stronger effect = lower value 0.977 | locus YDR335W, strain msn5, stronger effect = lower value 0.994 | locus YDR388W, stronger effect = lower value 0.966 | locus YDR392W, strain spt3, stronger effect = lower value 0.915 | locus YDR502C, strain sam2, stronger effect = lower value 0.978 | locus YEL003W, strain gim4, stronger effect = lower value 0.984 | locus YEL037C, strain rad23, stronger effect = lower value 0.988 | locus YEL061C, strain CIN8 (second series), stronger effect = lower value 0.997 | locus YEL061C, strain CIN8, stronger effect = lower value 0.975 | locus YER015W, strain faa2, stronger effect = lower value 0.979 | locus YER016W, strain bim1, stronger effect = lower value 0.971 | locus YER110C, stronger effect = lower value 0.973 | locus YER111C, strain swi4, stronger effect = lower value 0.983 | locus YER155C, strain BEM2 (second series), stronger effect = lower value 0.932 | locus YER155C, strain BEM2, stronger effect = lower value 1 | locus YER167W, strain BCK2, stronger effect = lower value 0.997 | locus YFR010W, strain ubp6, stronger effect = lower value 0.99 | locus YGL078C, strain dbp3, stronger effect = lower value 0.989 | locus YGL086W, strain mad1, stronger effect = lower value 0.983 | locus YGL167C, strain pmr1, stronger effect = lower value 0.98 | locus YGL173C, strain kem1, stronger effect = lower value 0.979 | locus YGL227W, strain vid30, stronger effect = lower value 0.968 | locus YGL240W, strain doc1, stronger effect = lower value 1.01 | locus YGL248W, strain PDE1, stronger effect = lower value 1 | locus YGL253W, strain hxk2, stronger effect = lower value 0.985 | locus YGR078C, strain PAC10, stronger effect = lower value 0.998 | locus YGR135W, strain pre9, stronger effect = lower value 0.979 | locus YGR229C, strain SMI1, stronger effect = lower value 1.03 | locus YGR252W, strain gcn5, stronger effect = lower value 1.03 | locus YHR013C, strain ard1, stronger effect = lower value 0.902 | locus YHR027C, strain rpn1, stronger effect = lower value 0.985 | locus YHR030C, strain SLT2, stronger effect = lower value 0.995 and 0.998 | locus YHR079C, strain IRE1 (second series), stronger effect = lower value 0.969 | locus YHR079C, strain IRE1, stronger effect = lower value 0.992 | locus YHR094C, strain hxt1, stronger effect = lower value 0.965 | locus YHR129C, strain ARP1, stronger effect = lower value 0.999 | locus YHR142W, strain chs7, stronger effect = lower value 1 | locus YHR200W, strain rpn10, stronger effect = lower value 0.966 | locus YIL066C, strain RNR3, stronger effect = lower value 1 | locus YIL073C, strain SPO22, stronger effect = lower value 0.965 | locus YIL125W, strain kgd1, stronger effect = lower value 0.981 | locus YIR030C, strain dcg1, stronger effect = lower value 0.967 | locus YJL092W, strain hpr5, stronger effect = lower value 0.991 | locus YJL095W, strain BCK1 (second series), stronger effect = lower value 0.993 | locus YJL095W, strain BCK1, stronger effect = lower value 0.966 and 0.998 | locus YJL115W, strain asf1, stronger effect = lower value 0.996 | locus YJL129C, strain trk1, stronger effect = lower value 0.968 | locus YJL134W, strain LCB3, stronger effect = lower value 0.997 | locus YJL154C, strain vps35, stronger effect = lower value 0.999 | locus YJL164C, strain tpk1, stronger effect = lower value 1.02 | locus YJL166W, strain qcr8, stronger effect = lower value 1.01 | locus YJL168C, strain set2, stronger effect = lower value 0.968 | locus YJL187C, strain SWE1 (second series), stronger effect = lower value 0.999 | locus YJL187C, strain SWE1, stronger effect = lower value 0.994 | locus YJR043C, strain POL32, stronger effect = lower value 1.01 | locus YJR066W, strain TOR1, stronger effect = lower value 0.994
